Hit rate of the full screen: of about 39,000 compounds, about 1,500 (3.8%) were called active. Shown is part of a subset that was picked to be rich in actives.
System: HSkMC (human skeletal muscle cells)
Assay: cytotoxicity call (relative viability < 0.9)
Conditions: 10 µM

| SMILES | cytotoxicity call |
| --- | --- |
| C[C@@H]1CN([C@@H](C)CO)C(=O)c2cc(NC(=O)Nc3cccc4ccccc34)ccc2O[C@@H](C)CCCCO[C@H]1CN(C)C(=O)Nc1cccc2ccccc12 | inactive |
| O=C(C[C@@H]1C[C@@H]2c3cc(NC(=O)Nc4ccc(C(F)(F)F)cc4)ccc3O[C@@H]2[C@@H](CO)O1)NCCc1ccccc1 | inactive |
| Cc1cc(C)nc(SCC(=O)NN)n1 | inactive |
| CCCC[P+](CCCC)(CCCC)Cc1ccc(NC(=O)[C@@H](Cc2ccc3ccccc3c2)N=C(NC2CCCCC2)NC2CCCCC2)cc1 | active |
| Cc1noc(C)c1NC(=O)N(C)C[C@@H]1Oc2ccc(NC(=O)C3CC3)cc2CC(=O)N([C@@H](C)CO)C[C@@H]1C | inactive |
| O=C(C[C@H]1C[C@H]2c3cc(NC(=O)Nc4ccc(C(F)(F)F)cc4)ccc3O[C@H]2[C@@H](CO)O1)NCCc1ccccc1 | inactive |
| Cc1ccc(S(=O)(=O)Nc2ccc3c(c2)CC(=O)N([C@H](C)CO)C[C@H](C)[C@@H](CN(C)Cc2ccc(C(F)(F)F)cc2)O3)cc1 | inactive |
| COc1ccc(S(=O)(=O)Nc2ccc3c(c2)C(=O)N([C@@H](C)CO)C[C@@H](C)[C@H](CN(C)Cc2ccc(Cl)c(Cl)c2)O3)cc1 | inactive |
| C[C@H]1CCCCO[C@H](CN(C)Cc2ccc(C(F)(F)F)cc2)[C@@H](C)CN([C@@H](C)CO)C(=O)c2cc(NC(=O)Nc3ccc(C(F)(F)F)cc3)ccc2O1 | inactive |
| C[C@H]1CCCCO[C@@H](CN(C)Cc2ccccc2)[C@@H](C)CN([C@@H](C)CO)C(=O)c2cc(NC(=O)Nc3ccc(F)cc3)ccc2O1 | active |
| COC[C@@H](C)NC(=O)C1CN(C(C)=O)C1 | inactive |
| O=S(=O)(N1CCOCC1)n1nnc2ccccc21 | inactive |
| COc1ccc(CN(C)C[C@@H]2Oc3c(NC(=O)c4ccc(-c5nccs5)cc4)cccc3C(=O)N([C@H](C)CO)C[C@H]2C)cc1 | active |
| Cc1ccc(-c2ccc3c(c2)O[C@H](CN(C)C(=O)Nc2ccc(C(F)(F)F)cc2)[C@H](C)CN([C@@H](C)CO)S3(=O)=O)cc1 | inactive |
| C[C@@H]1CN([C@@H](C)CO)C(=O)c2cccc(NC(=O)c3ccc(-c4nccs4)cc3)c2O[C@@H]1CN(C)Cc1ccccc1 | inactive |
| C[C@@H]1CN([C@H](C)CO)S(=O)(=O)c2ccc(C3=CCCC3)cc2O[C@H]1CN(C)C(=O)c1cnccn1 | inactive |
| C[C@H]1CN([C@@H](C)CO)C(=O)c2cccc(NC(=O)CCCCCC(=O)Nc3ccccc3N)c2O[C@H]1CN(C)Cc1ccc(Cl)c(Cl)c1 | active |
| C[C@H](CO)N1C[C@H](C)[C@@H](CN(C)C(=O)c2ccc3c(c2)OCO3)Oc2cc(-c3cncnc3)ccc2S1(=O)=O | inactive |
| C[C@H]1CN([C@@H](C)CO)C(=O)Cc2cc(NC(=O)Nc3ccc4c(c3)OCO4)ccc2O[C@@H]1CN(C)C(=O)Nc1cccc2ccccc12 | inactive |
| CO[C@H]1CN(C)C(=O)c2cc(NC(=O)NC3CCCCC3)ccc2OC[C@@H](C)N(CCc2ccccc2)C[C@@H]1C | active |
| COc1ccccc1-c1ccc2c(c1)O[C@@H](CN(C)CC1CCOCC1)[C@@H](C)CN([C@@H](C)CO)S2(=O)=O | inactive |
| C[C@@H]1CCCCO[C@@H](CN(C)S(C)(=O)=O)[C@@H](C)CN([C@@H](C)CO)C(=O)c2cc(NC(=O)CCCN(C)C)ccc2O1 | inactive |
| COc1ccc(NC(=O)N(C)C[C@H]2OCCCC[C@H](C)Oc3ccc(NC(=O)Nc4ccc(F)cc4)cc3C(=O)N([C@H](C)CO)C[C@@H]2C)cc1 | inactive |
| CC(C)NC(=O)N(C)C[C@H]1Oc2ccc(NS(=O)(=O)c3ccc(F)cc3)cc2CC(=O)N([C@@H](C)CO)C[C@H]1C | inactive |
| C[C@@H]1CN([C@H](C)CO)C(=O)c2cc(NC(=O)Nc3ccc(F)cc3)ccc2O[C@H]1CN(C)Cc1ccc(Oc2ccccc2)cc1 | inactive |
| Cn1cnc(CCNC(=O)C[C@H]2CC[C@H]3[C@@H](COC[C@H](O)CN3C(=O)Nc3ccc(C(F)(F)F)cc3)O2)c1 | inactive |
| C[C@H]1CCCCO[C@H](CN(C)CC2CCCCC2)[C@@H](C)CN([C@@H](C)CO)C(=O)c2cc(NC(=O)Nc3ccccc3)ccc2O1 | inactive |

Reference: the antibiotic and cytotoxicity screens of Wong et al. (2023)
